Laboratory results as given in PubChem BioAssay.
Activity calls are given as the source filed them.

biological target: Albumin (Bos taurus) (UniProt P02769); experiment: bovine serum albumin binders on microarray, profiling panel, artefact control for SMM control protein annotation, biochemical, small-molecule microarray, Alexa647 label, 635/667 nm fluorescence (AID 1118); conditions: BSA-A647 binding, fluorescence 635 nm, higher = more signal;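 also: score merges 667 nm emission intensity and signal-to-noise per printed compound spot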
Sequence (P02769 whole entry, looked up): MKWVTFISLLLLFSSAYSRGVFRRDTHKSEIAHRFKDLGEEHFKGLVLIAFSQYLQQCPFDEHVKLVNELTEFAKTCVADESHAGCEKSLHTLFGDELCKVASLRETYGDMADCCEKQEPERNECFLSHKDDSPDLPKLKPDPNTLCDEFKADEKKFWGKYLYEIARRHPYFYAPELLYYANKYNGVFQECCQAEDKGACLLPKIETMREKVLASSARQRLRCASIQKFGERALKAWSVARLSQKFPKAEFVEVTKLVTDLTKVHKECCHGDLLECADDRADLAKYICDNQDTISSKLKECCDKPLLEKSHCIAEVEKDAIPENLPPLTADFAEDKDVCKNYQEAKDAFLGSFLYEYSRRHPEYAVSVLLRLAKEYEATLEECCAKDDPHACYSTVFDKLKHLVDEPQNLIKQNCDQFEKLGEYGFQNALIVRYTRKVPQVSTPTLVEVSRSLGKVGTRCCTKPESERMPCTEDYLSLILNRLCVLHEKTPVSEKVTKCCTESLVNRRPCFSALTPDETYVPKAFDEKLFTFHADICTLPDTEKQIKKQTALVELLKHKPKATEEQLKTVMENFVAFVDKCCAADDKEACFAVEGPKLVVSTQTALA

Composite z-score, 0.268:
CC(C)(C)N1CC=CC23O[C@@H]4/C=C\CCCOC(=O)C4[C@H]2C(=O)N(CCO)[C@@H]3C1=O (some centres undefined)

Composite z-score, -0.523:
O=C(CS)NCCCCCCNC(=O)[C@H]1C[C@H]2C(=O)NCC(=O)N2[C@H]1c1ccc(O)cc1

Composite z-score, 0.832:
CO[C@H]1O[C@H](CO)[C@@H](OC(=O)Nc2ccc(Oc3ccccc3)cc2)[C@H](OC(=O)Nc2ccccc2)[C@H]1OC(=O)Nc1ccccc1

Composite z-score, 0.136:
COCCOC(=O)N1C(=O)[C@@]2(c3cc(C#CCCO)ccc31)[C@H](c1ccc(O)cc1)N1[C@H](c3ccccc3)[C@H](c3ccccc3)OC(=O)[C@H]1[C@@H]2C(N)=O

test system: not listed separately; experiment: small-molecule microarray binders of probe aXIP, primary screen, biochemical, NeuroSMM set, 635/667 nm fluorescence (AID 1119); conditions: higher = more signal, called active from +8 up or from −8 down;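 also: probe is the protein aXip251-270 applied at 1 µg/mL to compound-printed slides; binding of probe to printed compounds measured as 667 nm fluorescence plus signal to noise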

Composite Z-score, inactive:
COc1cc(CO)ccc1OC(C)=O 0.151
COc1ccc(C#Cc2ccc3c(c2)[C@]2(C(=O)N3)[C@H](c3ccc(O)cc3)N3[C@H](c4ccccc4)[C@H](c4ccccc4)OC(=O)[C@H]3[C@@H]2C(=O)N2CCCCCCC2)cc1 5.12
CN1C=C(C(=O)OCCS(C)(=O)=O)C(C(=O)OCCS(C)(=O)=O)=CC(CCCO)=CC1C1CC1 (centres undefined) -0.561
COCCOC(=O)N1C(=O)[C@@]2(c3cc(C#CCC(C(=O)OC)C(=O)OC)ccc31)[C@H](c1ccc(O)cc1)N1[C@H](c3ccccc3)[C@H](c3ccccc3)OC(=O)[C@H]1[C@@H]2C(N)=O 1.07
COc1ccc(NN2C(C(O)c3ccc(OC)c(OCc4ccccc4)c3)C=CC3C(=O)N(C4CCCCC4)C(=O)C32)cc1 (centres undefined) 0.745
CC(C)N1CC=CC23O[C@@H]4C=CCOC(=O)[C@@H]4[C@H]2C(=O)N(CCO)[C@@H]3C1=O (some centres undefined) 0.604
O=C1c2ccccc2[C@@]2(Cc3ccccc3N(Cc3ccccc3)C2=O)[C@H](c2ccc(CO)cc2)N1C1CCCCC1 0.0066
CO[C@H]1O[C@H](CO)[C@@H](OC(=O)Nc2ccc3c(c2)OCO3)[C@H](OC(=O)Nc2ccccc2)[C@H]1OC(=O)Nc1ccccc1 0.118
CC(C)C[C@@H]1NC(=O)[C@@H]2C[C@H](C(=O)NCCCCCC[N+](C)(C)C)[C@H](c3ccc(O)cc3)N2C1=O 0.729
N#Cc1ccc(NN2C(C(O)C3CCCCC3)C=CC3C(=O)N(c4ccccc4)C(=O)C32)cc1 (centres undefined) 0.417
O=c1oc(-c2ccccc2)nc2cc(Br)ccc12 -0.12
COC(=O)[C@@]1(Cc2ccc(OC)cc2)[C@H]2c3cc(C(=O)N(C)C)n(Cc4c(OC)[nH]cc(C)c4=O)c3C[C@H]2CN1C(=O)c1ccccc1 0.0562
CC(C)NC(=O)[C@@H]1c2ccccc2C(=O)N(Cc2ccccc2)[C@H]1c1ccc(CO)cc1 0.601
O=C1C=CC(=O)[C@@H]2CC(COc3ccccc3)=C3[C@@H](CCc4ccccc4)OB(O)C[C@@H]3[C@H]12 0.155
C=CCC(OC(C)=O)[C@@H]1[C@@H](N(Cc2cccc3ccccc23)C(=O)c2cccc3ccccc23)c2cc(OCCCO)ccc2N1C(=O)c1ccc2ccccc2n1 (some centres undefined) 0.639
O=C1[C@]2(CO)C=C(Br)[C@@H](C[C@@H]2c2ccccc2)[C@@]12CO2 0.689
COCC1=C2[C@@H](CCc3ccccc3)OB(O)C[C@@H]2[C@@H]2C(=O)N(Cc3ccccc3)C(=O)[C@@H]2C1 -0.524
CCOC(=O)C1=CC[C@@H](c2ccccc2)N(S(=O)(=O)c2ccc(C)cc2)[C@H]1C(=O)OCC 0.615
Cc1ccccc1C(O)C1C=CC2C(=O)N(C)C(=O)C2N1Nc1ccccc1 (centres undefined) 0.0032
C=CCC(OC(C)=O)[C@@H]1[C@@H](N(Cc2ccc(-c3ccccc3)cc2)C(=O)Cc2ccc(OC)cc2)c2cc(OCCCO)ccc2N1C(=O)c1ccc2ccccc2n1 (some centres undefined) 0.245
CCN(CC)c1ccc(N2CC=CC34O[C@@H]5C=CCCOC(=O)C5[C@H]3C(=O)N(CCCCCO)[C@@H]4C2=O)cc1 (some centres undefined) 1.07
C[C@]1(C(=O)NCc2ccccc2)c2ccccc2C(=O)N(Cc2ccc(OC(F)(F)F)cc2)[C@H]1c1ccc(CO)cc1 0.843
CC(=O)Nc1cc(Br)ccc1C(=O)O -0.705
COC(=O)C[C@H]1O[C@]2(C(=O)N(Cc3ccccc3)c3ccc(NC(C)=O)cc32)[C@@H](C)[C@@H]1[Si](C)(C)c1ccc(OC)cc1 -0.114
COCCOC(=O)N1C(=O)[C@@]2(c3cc(C#CCC(C(=O)OC)C(=O)OC)ccc31)[C@H](C(=O)N1CCN(c3ncccn3)CC1)[C@H]1C(=O)O[C@H](c3ccccc3)[C@H](c3ccccc3)N1[C@@H]2c1ccc(OCCO)cc1 1.44
O=c1cccc(C=Cc2ccccc2)o1 0.0786
CCCCC(CC)C(O)C1C=CC2C(=O)N(c3ccccc3)C(=O)C2N1Nc1ccccc1 (centres undefined) 0.392
COc1ccc([Si](C)(C)[C@@H]2[C@@H](CC(=O)N(CCO)Cc3ccccc3)O[C@]3(C(=O)N(C)c4ccccc43)[C@H]2C)cc1 0.26
CC(C)C[C@@H]1NC(=O)[C@H]2C[C@@H](C(=O)NCCCCCNC(=O)CS)[C@@H](c3cccc(OCCO)c3)N2C1=O -0.014
O=C(OCCF)C1=CCC(c2cccc(Cl)c2)O1 (centres undefined) 0.13
O=C(O)[C@@]1(Cc2ccccc2)N=C(c2ccc(OCCCO)cc2)O[C@H]1c1ccccc1 -0.419
CO[C@H]1O[C@H](CO)[C@@H](OC(=O)Nc2ccc(Oc3ccccc3)cc2)[C@H](OC(=O)Nc2ccccc2)[C@H]1OC(=O)Nc1ccccc1 0.914
O=C(CS)NCCCCCCNC(=O)[C@H]1C[C@H]2C(=O)NCC(=O)N2[C@H]1c1ccc(O)cc1 0.131
COCCOC(=O)N1C(=O)[C@@]2(c3cc(C#CCCO)ccc31)[C@H](c1ccc(O)cc1)N1[C@H](c3ccccc3)[C@H](c3ccccc3)OC(=O)[C@H]1[C@@H]2C(N)=O 0.257
CC(C)(C)N1CC=CC23O[C@@H]4/C=C\CCCOC(=O)C4[C@H]2C(=O)N(CCO)[C@@H]3C1=O (some centres undefined) 0.103
